# Test results from PubChem BioAssay (NCATS).
# Inconclusive results are not listed. Values without a mark were called inactive. Active and inactive are the calls of the source. The call rests on the fitted dose curve; in most records, active means well fitted cell-killing curve with a large enough effect; inconclusive means small, poorly fitted or top-dose-only effect; inactive means flat fitted curve, though single readings scatter. Bridge positions count the residues as written; N and C are the ends. Square brackets hold non-standard residues; d marks the D form. Side chains are listed from the residue outwards. Peptide text beside a SMILES is read from it. * marks the point of attachment. Phg(4-OMe) = COc1ccc([C@H](N)C(=O)O)cc1; d(aIle) = CC[C@H](C)[C@@H](N)C(=O)O; d(aThr) = C[C@@H](O)[C@@H](N)C(=O)O; NMeF = CN[C@@H](Cc1ccccc1)C(=O)O; Isobutyryl = CC(C)C(=O)*
# Experiment: Viability qHTS for inhibitors of the SERCaMP assay screened against the NCATS CANVASS Library (AID 1347400); further: nearly all actives have a fitted effect of over 70% in size
# Details: SH-SY5Y SERCaMP cells viability, CellTiter-Glo, 48 h; series mostly up to 92.2 µM; activity change, negative = cytotoxicity: at the top concentration
# Source text: Natural products and their derivatives continue to be wellsprings of nascent therapeutic potential. However, many laboratories have limited resources for biological evaluation, leaving their previously isolated or synthesized compounds largely or completely untested. To address this issue, the Canvass library of natural products was assembled (https://tripod.nih.gov/canvass), in collaboration with academic and industry researchers, for quantitative high-throughput screening (qHTS) across a diverse set of cell-based and biochemical assays. The pure (>85% purity by liquid chromatography/mass spectrometry [LC/MS]) Canvass library of 346 natural products were submitted by 45 academic laboratories and companies around the world. We collected pure natural products to circumvent deconvolution and structure elucidation due to time and resource limitations. The library was formatted into 1536-well plates and evaluated in 50 qHTS (in an 11-pnt concentration series) bioassays with broad scope of disease-relevant mechanisms. The resulting data set from 50 different assays was then systematically analyzed to identify overall trends and specific natural products with interesting biological activities. Reported herein are the results of each individual qHTS and their corresponding assay protocol. Cytotoxic compounds are expected to interfere with the SERCaMP assay, and these are identified using a CellTiter-Glo viability assay. National Center for Advancing Translational Sciences (NCATS), Rockville, MD National Institute of Health (NIH), Bethesda, Maryland
# SERCaMP Viability assay protocol: 1. In a white-solid bottom 1536-well tissue culture plate (Corning 7494), 5 uL of SH-SY5Y-GLuc SERCaMP MJH297 derived cells were dispensed using a Multidrop Combi (Thermo Fisher Scientific) at a final concentration of 1000 cells / well. 2. The assay plates were incubated for 4 hours at 37C, 5% CO2, 95% humidity. 3. […] of compounds (in DMSO; columns 5-48), and positive control Bortezomib (1 mM; 1:2 dilution; 16-points; n = 2; column 2, rows 1-32) were pin transferred into the assay plates using the Kalypsis pin tool (Wako USA) equipped with a 1536-well pin heads. This yields a final concentration range of 0.0001 - 4.6 uM for the Bortezomib and 0.001 - 77 uM for the compounds. 4. The assay plates were incubated for 48 hours at 37C, 5% CO2, 95% humidity. 5. After incubation, 3 uL of CellTiterGlo reagent (Promega) was dispensed into each wells. 6. The plates were centrifuged for 15 seconds at 1000 rpm. 7. Luminescence signal was obtained via the ViewLux plate reader (Perkin Elmer) using the clear emission filter and 1x binning, 2 seconds exposure settings.
# On the % scale 0 is the no-effect control and ±100 the full control effect; potency means the concentration at half of the fitted maximal effect.
Structure (SMILES),"activity change, negative = cytotoxicity",Potency
C/C1=C/[C@@H](C)[C@H](O)[C@@H](O)/C=C/CC/C=C/C(=O)O[C@@H]1[C@H](C)C(=O)CCCC1CC(=O)NC(=O)C1,13.1%,
C[C@@]1(CCC(=O)Nc2c(O)ccc(C(=O)O)c2O)C(=O)C=C[C@]23C[C@H]4C[C@H](O[C@@]4(C)C2)C31 (stereo not given in full),-11.8%,
C/C=C/c1cc2c(c(=O)o1)C(=O)[C@@H](O)[C@H](C)O2,,34 µM (active)
COC(=O)[C@@]12Oc3cccc(O)c3C(O)=C1C(=O)C[C@H](C)[C@H]2O,-3.46% [at 183 µM],
C/C(=C\[C@H](C)C(=O)/C=C/CC1CC(=O)NC(=O)C1)[C@@H]1OC(=O)/C=C/CC/C=C/C[C@@H](O)[C@@H]1C,,17 µM (active)
C=C1C[C@H]2O[C@@H]3[C@@H]4[C@H](CC[C@@](C)(O)[C@@H]42)[C@H](C)COC3(C)[C@@H](OC(=O)CCCCCCC)C[C@H]1O (stereo not given in full),-22.7%,
C/C=C(/C)c1c(Cl)c(O)c(C)c2c1Oc1c(Cl)c(O)c(Cl)c(C)c1C(=O)O2,-16.8%,
C/C=C/C1C=CC2CC(C)CC(C)C2C1C(=O)CC(=O)NC(CO)C/C=C/CCCCC (stereo not given),-15.3%,
CC(C)=CCC[C@]12c3cc4c(cc3CC[C@@]1(C)[C@H](C)CC[C@@H]2O)[nH]c1ccccc14,2%,
CCC(=O)CCCCC[C@@H]1NC(=O)[C@H]2CCCCN2C(=O)[C@H](C(C)C)NC(=O)[C@H](Cc2cn(OC)c3ccccc23)NC1=O,,15.2 µM (active)
CC(=O)N[C@H](C)c1nc(/C=C/C=C/C(=O)CC2CC(=O)CC[C@]2(C)O)cs1 (stereo not given in full),4.64%,
C=C1CC[C@@H](Br)C(C)(C)[C@]12CC=C(C)C(=O)C2,12.1%,
CC(C)C[C@@H]1c2c(O)c(C=O)c(O)c(C=O)c2O[C@]2(C)C=C[C@@H](C(C)C)C[C@H]12,0.115%,
CN1C(=O)C(=O)N2C(=C[C@]3(c4c[nH]c5ccccc45)c4ccccc4N[C@H]23)C1=O,7.17%,
COC(=O)C1=C[C@]23C[C@@H](C)CC[C@@H]2[C@@]2(C)CC[C@@H](C(C)C)[C@@](O)(O3)[C@@H]12,25.2%,
C[C@H](CCC(O)C(C)(O)CO)[C@@]1(O)CC[C@@]2(C)C3=C(CC[C@@]21C)[C@@]1(C)CCC(OC(=O)CCC(=O)O)C(C)(C)[C@@H]1CC3 (stereo not given in full),19.6%,
COc1cc2ccc(=O)oc2c(O)c1O[C@@H]1O[C@H](CO)[C@@H](O)[C@H](O)[C@H]1O,7.29% [at 55.1 µM],
C/C(=C\[C@H](C)C(=O)CCCC1CC(=O)NC(=O)C1)[C@@H]1OC(=O)/C=C/CC/C=C/[C@H](O)[C@@H](O)[C@@H]1C,,3.81 µM (active)
C/C1=C/[C@@H](C)[C@H](O)[C@@H](O)/C=C/CC/C=C/C(=O)O[C@@H]1[C@H](C)C(=O)/C=C/CC1CC(=O)NC(=O)C1,,3.03 µM (active)
COc1cc([C@@H]2c3cc4c(cc3C[C@@]3(O[C@@H]5O[C@H](CO)[C@@H](O)[C@H](O)[C@H]5O)COC(=O)[C@H]23)OCO4)cc(OC)c1OC,,0.048 µM (active)

Structure (SMILES),"activity change, negative = cytotoxicity",Potency
C[C@@]12CCC[C@@](C)(C(=O)O)[C@H]1C[C@@H](O)[C@@]13C[C@@H](CC[C@@H]21)[C@](C)(O)C3,9.92%,
C=CC(C)(C)C(=O)[C@@H](C)[C@@H]1CC[C@@](C)(C=C)O1,4.32%,
COC1C(C)OC(OCC23C[C@@H]4[C@H](C)CC[C@H]4C4(C=O)CC2C=C(C(C)C)C34C(=O)O)[C@@H](O)[C@H]1O (stereo not given in full),-7.04%,
CCC(C)=C1OC(=O)[C@H](C)[C@H](O)[C@H](Cc2cccnc2)NC(=O)C(NC(=O)c2ncccc2O)C(C)OC1=O (stereo not given in full),9.05%,
O=C1c2c(O)cc(O)cc2OC(c2ccc(O)cc2)C1O (stereo not given),6.21%,
CC1(C)CC[C@]2(CO)CC[C@]3(C)C(=CCC4[C@@]5(C)CC[C@H](O)C(C)(C)C5CC[C@]43C)C2C1 (stereo not given in full),11.1%,
CO[C@@H]1[C@H](O)[C@@H](C)O[C@@H](OC[C@@H]2C(C)OC(=O)/C=C/[C@H](C)C(O[C@@H]3O[C@H](C)CC4(OC(=O)O[C@@H]4C)C3O)[C@@H](C)CC(C)C(=O)/C=C/[C@H]3OC23)[C@@H]1OC (stereo not given in full),,42.8 µM (active)
COc1ccc2[nH]c3c(c2c1)CCN1C[C@H]2C[C@@H](OC(=O)c4cc(OC)c(OC)c(OC)c4)[C@H](OC)[C@@H](OC)[C@H]2C[C@H]31,5.66%,
CO[C@@H](C[C@@H](C)[C@@H](O)/C=C/C=C/CNC(=O)C(C)(C)[C@H](O)\C(C)=C/C=C\C=C\Cc1cnco1)[C@]1(O)[C@@H](C)C(=O)N(C)[C@@]12COC2=O,8.13%,
CC[C@H](C)[C@H]1NC(=O)[C@@H](NC(=O)C(C)C)[C@@H](C)OC(=O)[C@H](COC(=O)CNC(C)=O)NC(=O)[C@@H]([C@@H](C)O)NC(=O)[C@H](Cc2ccccc2)N(C)C(=O)[C@H](c2ccc(OC)cc2)NC1=O (Isobutyryl-T[d(aIle)][Phg(4-OMe)][NMeF][d(aThr)]S([Gly-Ac]); ester 1-C),3.91%,
C/C=C/[C@H]1[C@H]2C(=O)c3c(O)c(C)c(O)c(C)c3[C@]1(C(=O)O)C(=O)C=C2C,9.03%,
O=C(OC[C@H]1O[C@@H](OC(=O)c2cc(O)c(O)c(O)c2)[C@H](OC(=O)c2cc(O)c(O)c(O)c2)[C@@H](OC(=O)c2cc(O)c(O)c(O)c2)[C@@H]1OC(=O)c1cc(O)c(O)c(O)c1)c1cc(O)c(O)c(O)c1,,34 µM (active)
C/C(=C\[C@@H](C)CC/C=C/CC/C=C/C(=O)O)[C@@H](O)[C@H](C)C(=O)CCCC1CC(=O)NC(=O)C1,-7.01%,
C/C=C1/CN2C3CC1C1C=CC(=O)N4c5ccccc5[C@@]3(C[C@@H]2C2=C[C@H]3C5CC6N(CC[C@@]67c6ccccc6N(C2=O)[C@@H]37)C/C5=C/C)[C@H]14 (stereo not given in full),,19.1 µM (active)
CC(C)=CC[C@H]1C[C@@]2(CC=C(C)C)C(=O)[C@](CC=C(C)C)(C(=O)C(C(=O)c3ccccc3)=C2O)C1(C)C,-4.05%,
C[C@@]12CCC[C@@](C)(C(=O)OP(=O)(O)OC[C@H]3O[C@@H](n4cnc5c(N)ncnc54)[C@H](O)[C@@H]3O)[C@H]1C[C@@H](O)[C@@]13C[C@@H](CC[C@@H]21)[C@](C)(O)C3,0.0492%,
C=C1CCC2C(C)(C(=O)O)CCC(CC/C(C)=C/C(=O)NC(CCC(N)=O)C(=O)O)[C@@]2(C)C1 (stereo not given in full),4%,
[C-]#[N+][C@@]12C(=O)[C@@H]3[C@@H](O[C@@]4(C(=O)N(C)c5cccc1c54)C3(C)C)C(=O)[C@@]2(C)C=C,12.8%,
C/C=C(/C)c1cc(O)c(C)c2c1Oc1cc(O)cc(C)c1C(=O)O2,-3.38%,
C[C@@]12C[C@@H](C[C@@H]3C(=O)O[C@@H](c4ccoc4)[C@H](OC(=O)c4ccccc4)[C@@H]31)OC2=O,12.4%,
